In PubChem BioAssay (NCI):
This is part of a sample that, as a whole, favours compounds with a hit. Of some 79,000 tested, about 15% had one in any assay. Active and inactive are the calls of the source. No stated cut-off is given here; in the data, active means growth inhibition above about 70%; inactive means the rest.

What was measured:
[1] = NCI Yeast Anticancer Drug Screen. Data for the rad52 strain (AID 147);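 further: 0% = growth of vehicle-treated control cultures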; conditions: S. cerevisiae rad52 mutant growth inhibition, stronger effect = higher value
Procedure, shortened: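 Screen used a yeast mutant impaired in DNA repair. After compound exposure, growth was measured. Values reflect inhibition compared with vehicle-treated cells.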

[2] = NCI Yeast Anticancer Drug Screen. Data for the wt1 strain (AID 149);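 further: 0% = growth of vehicle-treated wt1 cultures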; conditions: S. cerevisiae wt1 strain (SPY 50644) growth inhibition, stronger effect = higher value
Procedure, shortened: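 Each compound is tested on wt1 yeast and the loss of growth versus vehicle gives the inhibition value.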

[3] = NCI Yeast Anticancer Drug Screen. Data for the rad50EPP+ strain (AID 151);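 further: 0% = growth of vehicle-treated control cultures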; conditions: S. cerevisiae rad50 mutant strain, stronger effect = higher value
Procedure, shortened: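 Exposing the rad50EPP+ strain to each compound, growth was compared with vehicle-only cultures to give inhibition.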

[4] = NCI Yeast Anticancer Drug Screen. Data for the mgt1 strain (AID 153); conditions: S. cerevisiae mgt1 mutant growth inhibition, stronger effect = higher value
Procedure, shortened: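 Genetically defined yeast (mgt1) treated with compound; inhibition of growth expressed against vehicle-treated controls.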

[5] = NCI Yeast Anticancer Drug Screen. Data for the rad50 strain (AID 155);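 further: 0% = growth of vehicle-only cultures of the same strain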; conditions: S. cerevisiae rad50 strain growth inhibition, stronger effect = higher value
Procedure, shortened: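 Vehicle-treated cultures provide the reference for the growth inhibition reported for compound-exposed, repair-deficient yeast.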

[6] = NCI Yeast Anticancer Drug Screen. Data for the mec2-1 strain (AID 157); conditions: S. cerevisiae mec2-1 strain, stronger effect = higher value
Procedure, shortened: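 Readout is yeast growth inhibition, normalised to vehicle-treated controls, in the mec2-1 strain exposed to compound.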

[7] = NCI Yeast Anticancer Drug Screen. Data for the rad14 strain (AID 159);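 further: 0% = growth of vehicle-treated control cultures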; conditions: S. cerevisiae rad14 strain growth inhibition, stronger effect = higher value
Procedure, shortened: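 Inhibition of growth is reported for a repair-deficient yeast mutant following compound treatment, calculated relative to cultures that received vehicle.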

[8] = NCI Yeast Anticancer Drug Screen. Data for the sgs1 mgt1 strain (AID 161);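 further: 0% = growth of cultures given vehicle only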; conditions: S. cerevisiae sgs1 mgt1 strain, stronger effect = higher value
Procedure, shortened: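 Yeast cells carrying a defined DNA-repair defect were exposed to test compounds. Growth inhibition was measured relative to vehicle-treated controls.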

[9] = NCI Yeast Anticancer Drug Screen. Data for the CLN2oe strain (AID 163);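 further: 0% = growth of vehicle-only control cultures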; conditions: S. cerevisiae CLN2oe strain, stronger effect = higher value
Procedure, shortened: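 Values reflect how much compound exposure reduced yeast growth, referenced to vehicle-exposed cells. Assay organism is a strain with a defined genetic change affecting cell-cycle control.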

[10] = NCI Yeast Anticancer Drug Screen. Data for the cln2 rad14 strain (AID 165);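 further: 0% = growth equal to vehicle treated cultures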; conditions: S. cerevisiae cln2 rad14 strain, stronger effect = higher value
Procedure, shortened: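 Relative to vehicle controls, growth inhibition of compound-treated cln2 rad14 yeast was recorded.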

[11] = NCI Yeast Anticancer Drug Screen. Data for the bub3 strain (AID 167); conditions: S. cerevisiae bub3 mutant strain, stronger effect = higher value
Procedure, shortened: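 Mutant yeast screening strain plus compound; vehicle-treated cultures serve as the 0% inhibition reference.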

[12] = NCI Yeast Anticancer Drug Screen. Data for the wt2 strain (AID 169); conditions: S. cerevisiae wt2 strain growth inhibition, stronger effect = higher value
Procedure, shortened: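 Values express reduction in yeast growth under compound treatment, referenced to vehicle-treated cells.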

[13] = NCI Yeast Anticancer Drug Screen. Data for the sgs1 strain (AID 173);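 further: 0% = growth of vehicle-only control cultures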; conditions: S. cerevisiae sgs1 mutant, stronger effect = higher value
Procedure, shortened: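 Treat defined-mutant yeast with compound; measure growth; calculate inhibition relative to vehicle-treated cells.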

[14] = NCI Yeast Anticancer Drug Screen. Data for the mlh1 rad18 strain (AID 175); conditions: S. cerevisiae mlh1 rad18 strain growth inhibition, stronger effect = higher value
Procedure, shortened: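 Test agents were incubated with a yeast strain of defined genotype (DNA damage repair defect). Inhibition of growth was derived by comparison with vehicle-exposed cultures.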

[15] = NCI Yeast Anticancer Drug Screen. Data for the rad18 strain (AID 177); conditions: S. cerevisiae rad18 mutant growth inhibition, stronger effect = higher value
Procedure, shortened: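 A genetically defined yeast mutant impaired in DNA damage repair was treated with test compounds, then its growth was measured against cultures receiving vehicle alone.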

[16] = at 5.0 µM (retest, dose inferred, filed as 0.5)
[17] = at 50.0 µM (retest, dose inferred, filed as 5.0)

Measured: growth inhibition

Nc1ncncc1C(C1=C(O)COC1=O)C1=C(O)COC1=O
inactive: [1]; at 1.2 µM 2% | [1]; at 3.7 µM -1% | [1]; at 11.0 µM -1% | [1]; at 33.0 µM -2% | [1]; at 100.0 µM 0% | [2]; at 1.2 µM 1% | [2]; at 3.7 µM 4% | [2]; at 11.0 µM -3% | [2]; at 33.0 µM 0% | [2]; at 100.0 µM 1% | [3]; at 1.2 µM 6% | [3]; at 3.7 µM 10% | [3]; at 11.0 µM 10% | [3]; at 33.0 µM 6% | [3]; at 100.0 µM 2% | [4]; at 1.2 µM -2% | [4]; at 3.7 µM -4% | [4]; at 11.0 µM -6% | [4]; at 33.0 µM -2% | [4]; at 100.0 µM -2% | [5]; at 1.2 µM 2% | [5]; at 3.7 µM 2% | [5]; [16] -10% | [5]; at 11.0 µM -2% | [5]; at 33.0 µM 0% | [5]; [17] 15% | [5]; at 50.0 µM 8.05% | [5]; at 100.0 µM 1% | [6]; at 1.2 µM 4% | [6]; at 3.7 µM 7% | [6]; [16] -15% | [6]; at 11.0 µM 8% | [6]; at 33.0 µM 8% | [6]; [17] -16% | [6]; at 50.0 µM 5.95% | [6]; at 100.0 µM 0% | [7]; at 1.2 µM -2% | [7]; at 3.7 µM -4% | [7]; at 11.0 µM -2% | [7]; at 33.0 µM -5% | [7]; at 100.0 µM -2% | [8]; [16] -10% | [8]; [17] 13% | [8]; at 50.0 µM 8% | [9]; at 1.2 µM -7% | [9]; at 3.7 µM -16% | [9]; at 11.0 µM -6% | [9]; at 33.0 µM -8% | [9]; at 100.0 µM -8% | [10]; [16] -5% | [10]; [17] 0% | [10]; at 50.0 µM 35.1% | [11]; at 1.2 µM -2% | [11]; at 3.7 µM -1% | [11]; [16] 1% | [11]; at 11.0 µM -1% | [11]; at 33.0 µM -2% | [11]; [17] 19% | [11]; at 50.0 µM -6.55% | [11]; at 100.0 µM -8% | [12]; at 1.2 µM 1% | [12]; at 3.7 µM 1% | [12]; at 11.0 µM -1% | [12]; at 33.0 µM 0% | [12]; at 100.0 µM 1% | [13]; at 1.2 µM 3% | [13]; at 3.7 µM 3% | [13]; at 11.0 µM 3% | [13]; at 33.0 µM 2% | [13]; at 100.0 µM -1% | [14]; [16] 2% | [14]; [17] 57% | [14]; at 50.0 µM 4.8% | [15]; at 1.2 µM 1% | [15]; at 3.7 µM 0% | [15]; at 11.0 µM -1% | [15]; at 33.0 µM -3% | [15]; at 100.0 µM -4%

CC(C(=O)N1C(=O)N(C(=O)[C@H](C)C(O)c2ccccc2)[C@H](c2ccccc2)[C@H]1c1ccccc1)[C@@H](O)c1ccccc1 (stereo partly specified)
active: [5]; at 50.0 µM 80.1% | [6]; at 50.0 µM 73.2% | [8]; at 50.0 µM 83.4% | [10]; [16] 71% | [10]; at 50.0 µM 77.2% | [11]; [17] 90% | [11]; at 50.0 µM 84.2% | [13]; at 100.0 µM 70% | [14]; at 50.0 µM 82.2%
inactive: [1]; at 1.2 µM -1% | [1]; at 3.7 µM -2% | [1]; at 11.0 µM 11% | [1]; at 33.0 µM 37% | [1]; at 100.0 µM 62% | [2]; at 1.2 µM 1% | [2]; at 3.7 µM -1% | [2]; at 11.0 µM -2% | [2]; at 33.0 µM 17% | [2]; at 100.0 µM 36% | [3]; at 1.2 µM -4% | [3]; at 3.7 µM -4% | [3]; at 11.0 µM -1% | [3]; at 33.0 µM -3% | [3]; at 100.0 µM -11% | [4]; at 1.2 µM -6% | [4]; at 3.7 µM -9% | [4]; at 11.0 µM 4% | [4]; at 33.0 µM 25% | [4]; at 100.0 µM 59% | [5]; at 1.2 µM -7% | [5]; at 3.7 µM -15% | [5]; [16] -5% | [5]; at 11.0 µM -9% | [5]; at 33.0 µM 41% | [5]; [17] 39% | [5]; at 100.0 µM 56% | [6]; at 1.2 µM -5% | [6]; at 3.7 µM -1% | [6]; [16] -14% | [6]; at 11.0 µM 8% | [6]; at 33.0 µM 33% | [6]; [17] 51% | [6]; at 100.0 µM 55% | [7]; at 1.2 µM -7% | [7]; at 3.7 µM -12% | [7]; at 11.0 µM 1% | [7]; at 33.0 µM 15% | [7]; at 100.0 µM 36% | [8]; [16] -12% | [8]; [17] 38% | [9]; at 1.2 µM -11% | [9]; at 3.7 µM -13% | [9]; at 11.0 µM 12% | [9]; at 33.0 µM 36% | [9]; at 100.0 µM 51% | [10]; [17] 59% | [11]; at 1.2 µM -4% | [11]; at 3.7 µM -3% | [11]; [16] -27% | [11]; at 11.0 µM 5% | [11]; at 33.0 µM 23% | [11]; at 100.0 µM 48% | [12]; at 1.2 µM -8% | [12]; at 3.7 µM -7% | [12]; at 11.0 µM 4% | [12]; at 33.0 µM 41% | [12]; at 100.0 µM 62% | [13]; at 1.2 µM -2% | [13]; at 3.7 µM 2% | [13]; at 11.0 µM 30% | [13]; at 33.0 µM 65% | [14]; [16] 7% | [14]; [17] 37%
